Values joined by “and” are separate entries in the source; they are usually repeats but may differ in a detail not shown here. Equal values may be shown once. Inconclusive results are not listed. Where a call stands in place of a potency, no number is given. A structure can be active in one record and inactive in another. Active and inactive are the calls of the source. The call rests on the fitted dose curve; in most records, active means well fitted cell-killing curve with a large enough effect in the repeat runs; inconclusive means weak or mixed curves, or effect the other way; inactive means no such curve, though single readings can be large or run the other way.
Potency means the concentration at half of the fitted maximal effect.

A short description of the experiment: qHTS assay to identify small molecule antagonists of the vitamin D receptor (VDR) signaling pathway - cell viability counter screen (AID 743225). Further: nearly all actives have a fitted effect of over 50% in size. The conditions noted are these: VDR-bla HEK293T viability, CellTiter-Glo luminescence, 16 h; series mostly up to 61 µM. The text has this:
U.S. Tox21 Program National Center for Advancing Translational Sciences [NCATS] NIH Chemical Genomics Center [NCGC] U.S. Environmental Protection Agency [EPA] National Institutes of Environmental Health Sciences [NIEHS] National Toxicology Program [NTP] U.S. Food and Drug Administration [FDA] Tox21 Assay Overview: The vitamin D receptor (VDR), a member of nuclear hormone receptor superfamily, plays a critical role in calcium homeostasis and bone metabolism. It is also involved in cell differentiation and growth, and thrombogenicity. To identify the compounds that inhibit VDR signaling, the VDR-UAS-bla HEK 293T cell line (Invitrogen, Carlsbad, CA, USA) containing a beta-lactamase reporter gene under the control of an upstream activator sequence (UAS) was used to screen the Tox21 10K compound library. The cytotoxicity of the Tox21 compound library against the VDR-bla cell line was tested in parallel by measuring the cell viability using CellTiter-Glo assay (Promega, Madison, WI) in the same wells.
Tox21 Assay Protocol Summary: VDR-bla cells were dispensed at 2,000 cells/5 uL of assay medium per well into black wall/clear-bottom 1536-well plates using a Multidrop Combi (Thermo Fisher Scientific, Waltham, MA) dispenser. After the assay plates were incubated at a 37C and 5% CO2 for 4 h, 23 nL of compounds dissolved in DMSO, positive controls or DMSO only was transferred to the assay plate by a Pintool station (Kalypsys, San Diego, CA), followed by addition of 1 uL of 1-alpha, 25-Dihydroxy Vitamin D3 (3 nM, final concentration in the wells) using a Bioraptr Flying Reagent Dispenser (FRD) workstation (Beckman Coulter, Indianapolis, IN). The plates were incubated at 37C and 5% CO2 for 16 h, and then 1 uL of LiveBLAzerTM B/G FRET substrate was added using a Bioraptr FRD. The plates were incubated at room temperature for 2 h and fluorescence intensity was measured by an Envision plate reader (PerkinElmer, Shelton, CT). For cell viability readout that measures cytotoxicity, 3 ul/well of CellTiter-Glo reagent was added into the assay plates using a Bioraptr FRD. After 30 min incubation at room temperature, the luminescence intensity in the plates was measured using a ViewLux plate reader (PerkinElmer).
On the technique in general: Quantitative high-throughput screening tests each substance at several concentrations.
On to `CCCCCCCCn1sccc1=O`, for which the Potency is 19.5 µM (active) and 22.9 µM (active).

Regarding `CN1C[C@H](C(=O)N[C@]2(C)O[C@@]3(O)[C@@H]4CCCN4C(=O)[C@H](Cc4ccccc4)N3C2=O)C=C2c3cccc4[nH]cc(c34)C[C@H]21`, the Potency entry was “inactive”. As for `C=CCSSCC=C`, the entry is “inactive”; as for `O=C1NC(=O)C(=O)C(=O)N1`, “inactive”; as for `CCCCCCCCCCCCN(C)C`, “inactive”. As for `c1ccc2c(c1)sc1ccccc12`, the entry is “inactive and 19 µM (active)”. For `NNCCO`, the Potency entry was “inactive”. `C[C@H](N)[C@H](O)c1ccc(O)c(O)c1`: the Potency entry was “inactive”. Next, `CCCCC(CC)CO[N+](=O)[O-]` (stereo not given): “inactive”.

On to `CNC(=O)Oc1cccc(N=CN(C)C)c1`, for which the Potency entry was “inactive”. Consider `CCC1CCC(=O)O1` (stereo not given), for which the Potency result is “inactive”. For the molecule `CCOP(=O)(SC(C)CC)N1CCSC1=O` (stereo not given), the Potency entry is “inactive”.

On to `NC(=O)CF`, for which the Potency result was “inactive”. Next, `N#CC(C#N)=Cc1ccc(O)c(O)c1`: “inactive”; `CCCC(C)(COC(N)=O)COC(=O)NC(C)C` (stereo not given): “inactive”; `CC(C)CCON=O`: “inactive”. Next, `CCCN(CCC)C(=O)Cc1c(-c2ccc(Cl)cc2)nc2ccc(Cl)cn12`: “inactive”; `C#CC(O)(C=CCl)CC` (stereo not given): “inactive”; `CCCCC(CC)COC(=O)c1c(Br)c(Br)c(Br)c(Br)c1C(=O)OCC(CC)CCCC` (stereo not given): “inactive”. Next, `CCOP(=S)(OCC)Oc1ccc(S(C)=O)cc1` (stereo not given): “inactive”; `O=S(=O)(c1ccccc1)c1ccccc1`: “inactive”; `C=C(C)C(=O)OCCCCOC(=O)C(=C)C`: “inactive”. Turning to `CCCC[N+](CCCC)(CCCC)CCCC`, the Potency result was “inactive”. Next, `O=C(NC(=O)c1cc(F)c(F)cc1Cl)Nc1cc(F)ccc1N1CCC(C(=O)O)CC1`: “inactive”; `CC(C)(C#N)C(C)(C)C#N`: “inactive”. As to `Cc1nc2ccccc2c(=O)n1-c1ccccc1Cl`, the Potency result was “inactive”. Next, `CCOP(=O)(O)C(N)=O`: “inactive”; `CC(C)(C)OOC(C)(C)CCC(C)(C)OOC(C)(C)C`: “inactive”; `C[C@H]1O[C@H](OC2[C@@H](O)[C@@H](O)C(O)[C@H](O)[C@H]2O)[C@@H](N)C[C@@H]1N=C(N)C(=O)O` (stereo not given in full): “inactive”. As for `O=C(CCl)CCl`, the entry is “inactive”. In the case of `COc1ccc(C(O)(c2cncnc2)C2CC2)cc1` (stereo not given), the Potency entry was “inactive”. As for `O=C(O)C(F)(F)C(F)(F)C(F)(F)C(F)(F)C(F)(F)F`, the Potency result was “inactive”. Next, `O=C(O)c1cc(I)cc(I)c1I`: “inactive”.

Turning to `O=C(O)C(O)C(O)C(=O)O` (stereo not given), the Potency entry is “inactive”. Next, `COc1ccc(C(=O)c2c(C)n(CCN3CCOCC3)c3ccccc23)cc1`: “inactive”. On to `CC[N+]1(CCOC(=O)C(O)(c2ccccc2)c2ccccc2)CCCCC1`, for which the Potency result is “inactive”. As for `CCCCCBr`, the Potency result was “inactive”.

On to `CCOP(=S)(OCC)SCSc1cc(Cl)ccc1Cl`, for which the Potency result is “inactive”. As for `CC(CC(C(N)=O)(c1ccccc1)c1ccccc1)N(C)C` (stereo not given), the Potency entry is “inactive”.

As to `C[C@H]1[C@@H]2Cc3ccc(O)cc3[C@@]1(C)CCN2C`, the Potency result was “inactive”.

These data come from PubChem BioAssay (Tox21).
